Measured values from PubChem BioAssay (NCI).
This is part of a sample that, as a whole, favours compounds with a hit. Of some 79,000 tested, about 15% had one in any assay. A number with no mark means an inactive call. Cut-off read from the data, not from the text of the source: active = growth inhibition above about 70%; inactive = the rest.

Assay: NCI Yeast Anticancer Drug Screen. Data for the sgs1 mgt1 strain (AID 161);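 note: 0% = growth of cultures given vehicle only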
Settings: S. cerevisiae sgs1 mgt1 strain, at 50.0 µM, active compounds read high
Summary of the method: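 Percent growth inhibition was derived by comparing compound-exposed mutant yeast with vehicle-exposed cultures. The strain carries alterations in DNA damage repair.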

Q: Which growth inhibition does the source give for `COc1cc(C(=O)O)c(Br)c(OC)c1OC` here?
A: The growth inhibition was 2.55%.

Q: With `Cc1cc2c(cc1C)OC(=O)CC2` as the molecule, how does the growth inhibition read?
A: Its growth inhibition is -1.2%.

Q: For `CC(C)(C)N(Cc1ccccc1)C(=O)Nc1ccccc1`, which growth inhibition is on record?
A: Its growth inhibition is 21.5%.

Q: With `C#CCN(Cc1ccc2nc(-c3ccccc3)c(N)nc2c1)c1cc(OC)c(OC)c(OC)c1` as the molecule, how does the growth inhibition read?
A: Its growth inhibition is 31.8%.

Q: With `NC(=O)O/N=C/c1ccccn1` as the molecule, how does the growth inhibition read?
A: Its growth inhibition is -17.4%.

Q: With `O.[Cl][Co]([Cl])[Cl].c1c[nH]cn1.c1c[nH]cn1` as the molecule, how does the growth inhibition read?
A: The growth inhibition was 15%.

Q: With `O=S(O)CCCCCSSSCCCCCS(=O)O` as the molecule, how does the growth inhibition read?
A: The growth inhibition was -2.8%.

Q: For `Nc1[nH]n(-c2ccccc2)c(=O)c1C1c2ccccc2Sc2ccccc21`, which growth inhibition is on record?
A: The growth inhibition was 16.4%.

Q: For `CCOC(=O)c1ccc(NC(=O)Oc2cc(C)c(Cl)c(C)c2)cc1`, which growth inhibition is on record?
A: The growth inhibition was 2.65%.

Q: For `CC(=O)Oc1ccc(C(c2ccccc2)c2ccccc2)c2ccccc12`, which growth inhibition is on record?
A: The growth inhibition was -1.95%.

Q: For `COc1ncnc2ncn(C)c12`, which growth inhibition is on record?
A: The growth inhibition was -1.25%.

Q: Which growth inhibition does the source give for `CN(C)Cc1cc(C(=O)/C=C/c2ccc(Cl)cc2)cc(CN(C)C)c1O` here?
A: The growth inhibition was -20.9%.

Q: Which growth inhibition does the source give for `CCN1C(=O)CC(SCCSC2CC(=O)N(CC)C2=O)C1=O` (stereo not given) here?
A: Its growth inhibition is 6.25%.

Q: Which growth inhibition does the source give for `COc1ccc(CC(C)SC(CC(=O)O)C(=O)O)cc1` (stereo not given) here?
A: The growth inhibition was 16.4%.

Q: For `CC1(C)N(/N=C/c2ccccc2)C(c2ccccc2)C(c2ccccc2)N1/N=C/c1ccccc1` (stereo not given), which growth inhibition is on record?
A: Its growth inhibition is 6.25%.

Q: With `O=C(/C=C/c1ccc(Cl)cc1)c1cccs1` as the molecule, how does the growth inhibition read?
A: The growth inhibition was 36.6%.

Q: For `CC(=O)COc1cccc2ccccc12`, which growth inhibition is on record?
A: Its growth inhibition is -2.05%.

Q: For `CC[N+](C)(CC)CCOC(=O)C(c1ccccc1)C(O)C1CCCCC1` (stereo not given), which growth inhibition is on record?
A: The growth inhibition was 3.8%.

Q: For `N#CC(NNC(=O)Cc1ccccc1)c1ccccc1O` (stereo not given), which growth inhibition is on record?
A: Its growth inhibition is -2.05%.

Q: For `CN(C)CCSS(=O)(=O)O`, which growth inhibition is on record?
A: Its growth inhibition is -26.3%.

Q: With `CCc1cc2c(Nc3ccccc3)c3c(nc2s1)CCCC3` as the molecule, how does the growth inhibition read?
A: The growth inhibition was -8.75%.

Q: With `Cc1cccc2c1C(=O)C(C1OC(=O)c3ccccc31)C2` (stereo not given) as the molecule, how does the growth inhibition read?
A: The growth inhibition was 1.5%.

Q: For `Nc1cccc2ccc(S(=O)(=O)O)cc12`, which growth inhibition is on record?
A: Its growth inhibition is -24.4%.

Q: For `O=C1N=C2SC(=S)NC(=S)N2NC12c1ccccc1-c1ccccc12`, which growth inhibition is on record?
A: Its growth inhibition is 31%.

Q: Which growth inhibition does the source give for `N#CC(=C1CCCCC1)c1ccccc1` here?
A: Its growth inhibition is -21.6%.

Q: With `CC(C)C(=O)C(C)(C)CCc1ccccn1` as the molecule, how does the growth inhibition read?
A: Its growth inhibition is -28.6%.

Q: Which growth inhibition does the source give for `[O-][n+]1c2ccc(Cl)cc2nc2ccc(Cl)cc21` here?
A: The growth inhibition was -8.25%.

Q: With `CCN(CC)CN1C(=O)C(=O)c2ccccc21` as the molecule, how does the growth inhibition read?
A: Its growth inhibition is 2.6%.

Q: Which growth inhibition does the source give for `Nc1nc(-c2ccccc2)cc(-c2cc(-c3ccccc3)nc(N)n2)n1` here?
A: Its growth inhibition is -18.9%.

Q: For `O=C(O)C(O)c1c[nH]c2ccccc12` (stereo not given), which growth inhibition is on record?
A: Its growth inhibition is -26.6%.

Q: With `CCc1cc(O)c([N+](=O)[O-])cc1[N+](=O)[O-]` as the molecule, how does the growth inhibition read?
A: Its growth inhibition is 21.1%.

Q: Which growth inhibition does the source give for `Cc1cc2c(cc1Cl)SC(N/N=C(\N)c1ccc(Cl)cc1)=NS2(=O)=O` here?
A: Its growth inhibition is -12.3%.

Q: For `COc1nc2ccccc2c(=O)[nH]1`, which growth inhibition is on record?
A: Its growth inhibition is -6.05%.

Q: Which growth inhibition does the source give for `CCC(C)(O)C#CC(C)(O)CC` (stereo not given) here?
A: Its growth inhibition is 11.8%.

Q: For `CN(c1ccccc1)C1C(=O)N(c2ccccc2)C1/C=C/c1ccccc1` (stereo not given), which growth inhibition is on record?
A: The growth inhibition was 13.3%.

Q: Which growth inhibition does the source give for `O=C(O)c1cccc([N+](=O)[O-])c1Nc1cccc(C(F)(F)F)c1` here?
A: The growth inhibition was 32.5%.

Q: For `NC(=O)c1ccc[n+](CCCCCCCCCCC(=O)[O-])c1`, which growth inhibition is on record?
A: The growth inhibition was 0.8%.

Q: Which growth inhibition does the source give for `CC(=O)O[C@@H]1[C@H]2O[C@H]2[C@H]2O[C@@]2(COC(=O)c2ccccc2)[C@H]1OC(C)=O` here?
A: The growth inhibition was 24.4%.

Q: Which growth inhibition does the source give for `CC(=O)Nc1cc(Cl)c(Oc2ccccc2)cc1[N+](=O)[O-]` here?
A: Its growth inhibition is 27.7%.

Q: For `O=C(NNC(=S)Nc1ccccc1)c1nsc2ccccc12`, which growth inhibition is on record?
A: Its growth inhibition is 35%.

Assay: NCI Yeast Anticancer Drug Screen. Data for the cln2 rad14 strain (AID 165);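 note: 0% = growth equal to vehicle treated cultures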
Settings: S. cerevisiae cln2 rad14 strain, at 50.0 µM, active compounds read high
Summary of the method: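 Yeast strain cln2 rad14, bearing defects in cell cycle control and DNA repair, serves as the test system; values reflect growth inhibition compared with vehicle.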

Q: For `COc1cc(C(=O)O)c(Br)c(OC)c1OC`, which growth inhibition is on record?
A: The growth inhibition was -12.7%.

Q: For `Cc1cc2c(cc1C)OC(=O)CC2`, which growth inhibition is on record?
A: The growth inhibition was -11.9%.

Q: For `CC(C)(C)N(Cc1ccccc1)C(=O)Nc1ccccc1`, which growth inhibition is on record?
A: Its growth inhibition is 1.35%.

Q: With `C#CCN(Cc1ccc2nc(-c3ccccc3)c(N)nc2c1)c1cc(OC)c(OC)c(OC)c1` as the molecule, how does the growth inhibition read?
A: The growth inhibition was 16.1%.

Q: With `NC(=O)O/N=C/c1ccccn1` as the molecule, how does the growth inhibition read?
A: Its growth inhibition is -10%.

Q: With `O.[Cl][Co]([Cl])[Cl].c1c[nH]cn1.c1c[nH]cn1` as the molecule, how does the growth inhibition read?
A: Its growth inhibition is 1.95%.

Q: With `O=S(O)CCCCCSSSCCCCCS(=O)O` as the molecule, how does the growth inhibition read?
A: Its growth inhibition is -10.4%.

Q: With `Nc1[nH]n(-c2ccccc2)c(=O)c1C1c2ccccc2Sc2ccccc21` as the molecule, how does the growth inhibition read?
A: The growth inhibition was -66.6%.

Q: For `CCOC(=O)c1ccc(NC(=O)Oc2cc(C)c(Cl)c(C)c2)cc1`, which growth inhibition is on record?
A: Its growth inhibition is 6.35%.

Q: Which growth inhibition does the source give for `CC(=O)Oc1ccc(C(c2ccccc2)c2ccccc2)c2ccccc12` here?
A: Its growth inhibition is 2.85%.

Q: For `COc1ncnc2ncn(C)c12`, which growth inhibition is on record?
A: The growth inhibition was -12.9%.

Q: With `CN(C)Cc1cc(C(=O)/C=C/c2ccc(Cl)cc2)cc(CN(C)C)c1O` as the molecule, how does the growth inhibition read?
A: The growth inhibition was -44.2%.

Q: Which growth inhibition does the source give for `CCN1C(=O)CC(SCCSC2CC(=O)N(CC)C2=O)C1=O` (stereo not given) here?
A: The growth inhibition was -6.55%.

Q: For `COc1ccc(CC(C)SC(CC(=O)O)C(=O)O)cc1` (stereo not given), which growth inhibition is on record?
A: The growth inhibition was -37.9%.

Q: With `CC1(C)N(/N=C/c2ccccc2)C(c2ccccc2)C(c2ccccc2)N1/N=C/c1ccccc1` (stereo not given) as the molecule, how does the growth inhibition read?
A: The growth inhibition was -11.3%.

Q: For `O=C(/C=C/c1ccc(Cl)cc1)c1cccs1`, which growth inhibition is on record?
A: Its growth inhibition is 1.25%.

Q: For `CC(=O)COc1cccc2ccccc12`, which growth inhibition is on record?
A: The growth inhibition was -36.4%.

Q: With `CC[N+](C)(CC)CCOC(=O)C(c1ccccc1)C(O)C1CCCCC1` (stereo not given) as the molecule, how does the growth inhibition read?
A: Its growth inhibition is 17.3%.

Q: Which growth inhibition does the source give for `N#CC(NNC(=O)Cc1ccccc1)c1ccccc1O` (stereo not given) here?
A: Its growth inhibition is -19.4%.

Q: Which growth inhibition does the source give for `CN(C)CCSS(=O)(=O)O` here?
A: Its growth inhibition is 16.6%.

Q: With `CCc1cc2c(Nc3ccccc3)c3c(nc2s1)CCCC3` as the molecule, how does the growth inhibition read?
A: The growth inhibition was 11.5%.

Q: Which growth inhibition does the source give for `Cc1cccc2c1C(=O)C(C1OC(=O)c3ccccc31)C2` (stereo not given) here?
A: Its growth inhibition is -31%.

Q: Which growth inhibition does the source give for `Nc1cccc2ccc(S(=O)(=O)O)cc12` here?
A: Its growth inhibition is -13.8%.

Q: For `O=C1N=C2SC(=S)NC(=S)N2NC12c1ccccc1-c1ccccc12`, which growth inhibition is on record?
A: Its growth inhibition is 10.5%.

Q: For `N#CC(=C1CCCCC1)c1ccccc1`, which growth inhibition is on record?
A: Its growth inhibition is -5.75%.

Q: Which growth inhibition does the source give for `CC(C)C(=O)C(C)(C)CCc1ccccn1` here?
A: The growth inhibition was -15.8%.

Q: Which growth inhibition does the source give for `[O-][n+]1c2ccc(Cl)cc2nc2ccc(Cl)cc21` here?
A: The growth inhibition was -27.4%.

Q: For `CCN(CC)CN1C(=O)C(=O)c2ccccc21`, which growth inhibition is on record?
A: Its growth inhibition is 24.4%.

Q: Which growth inhibition does the source give for `Nc1nc(-c2ccccc2)cc(-c2cc(-c3ccccc3)nc(N)n2)n1` here?
A: Its growth inhibition is -1.5%.

Q: With `O=C(O)C(O)c1c[nH]c2ccccc12` (stereo not given) as the molecule, how does the growth inhibition read?
A: Its growth inhibition is -1.25%.

Q: For `CCc1cc(O)c([N+](=O)[O-])cc1[N+](=O)[O-]`, which growth inhibition is on record?
A: The growth inhibition was -34.8%.

Q: Which growth inhibition does the source give for `Cc1cc2c(cc1Cl)SC(N/N=C(\N)c1ccc(Cl)cc1)=NS2(=O)=O` here?
A: Its growth inhibition is -16.2%.

Q: Which growth inhibition does the source give for `COc1nc2ccccc2c(=O)[nH]1` here?
A: The growth inhibition was 0.1%.

Q: For `CCC(C)(O)C#CC(C)(O)CC` (stereo not given), which growth inhibition is on record?
A: The growth inhibition was -63%.

Q: For `CN(c1ccccc1)C1C(=O)N(c2ccccc2)C1/C=C/c1ccccc1` (stereo not given), which growth inhibition is on record?
A: The growth inhibition was 29.4%.

Q: Which growth inhibition does the source give for `O=C(O)c1cccc([N+](=O)[O-])c1Nc1cccc(C(F)(F)F)c1` here?
A: The growth inhibition was 29.3%.

Q: For `NC(=O)c1ccc[n+](CCCCCCCCCCC(=O)[O-])c1`, which growth inhibition is on record?
A: Its growth inhibition is -15%.

Q: For `CC(=O)O[C@@H]1[C@H]2O[C@H]2[C@H]2O[C@@]2(COC(=O)c2ccccc2)[C@H]1OC(C)=O`, which growth inhibition is on record?
A: Its growth inhibition is -6%.

Q: With `CC(=O)Nc1cc(Cl)c(Oc2ccccc2)cc1[N+](=O)[O-]` as the molecule, how does the growth inhibition read?
A: Its growth inhibition is 33%.

Q: Which growth inhibition does the source give for `O=C(NNC(=S)Nc1ccccc1)c1nsc2ccccc12` here?
A: Its growth inhibition is 29.4%.
